Hits are enriched below; roughly 6.2% of the tested compounds scored in any of these assays.
GRIN3A LBD mod: binders of NR3A ligand-binding domain, primary screen, biophysical, differential scanning fluorimetry, uHTS; Tm shift relative to glycine control, % at 25 µM; AID 1259313, 2017; Glutamate receptor ionotropic, NMDA 3A (GRIN3A) ligand-binding domain; NR3A LBD differential scanning fluorimetry, Tm shift; 0% = protein alone, 100% = glycine-bound protein; hit rate 2.5% among 340,000;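 active = melting temperature shift of at least 10% of the positive control shift, at one fixed dose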
AHR act: AHR activators, primary screen, cell-based, luminescence, luciferase reporter, human | AHR-responsive luciferase reporter cells | activation, % at 5 µM | hit rate 2.5% among 320,000 | AID 2796, 2010; in the data active = activation above about 47%;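 also: 0% = vehicle wells and 100% = reference agonist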
Target sequence (P35869 whole entry, looked up): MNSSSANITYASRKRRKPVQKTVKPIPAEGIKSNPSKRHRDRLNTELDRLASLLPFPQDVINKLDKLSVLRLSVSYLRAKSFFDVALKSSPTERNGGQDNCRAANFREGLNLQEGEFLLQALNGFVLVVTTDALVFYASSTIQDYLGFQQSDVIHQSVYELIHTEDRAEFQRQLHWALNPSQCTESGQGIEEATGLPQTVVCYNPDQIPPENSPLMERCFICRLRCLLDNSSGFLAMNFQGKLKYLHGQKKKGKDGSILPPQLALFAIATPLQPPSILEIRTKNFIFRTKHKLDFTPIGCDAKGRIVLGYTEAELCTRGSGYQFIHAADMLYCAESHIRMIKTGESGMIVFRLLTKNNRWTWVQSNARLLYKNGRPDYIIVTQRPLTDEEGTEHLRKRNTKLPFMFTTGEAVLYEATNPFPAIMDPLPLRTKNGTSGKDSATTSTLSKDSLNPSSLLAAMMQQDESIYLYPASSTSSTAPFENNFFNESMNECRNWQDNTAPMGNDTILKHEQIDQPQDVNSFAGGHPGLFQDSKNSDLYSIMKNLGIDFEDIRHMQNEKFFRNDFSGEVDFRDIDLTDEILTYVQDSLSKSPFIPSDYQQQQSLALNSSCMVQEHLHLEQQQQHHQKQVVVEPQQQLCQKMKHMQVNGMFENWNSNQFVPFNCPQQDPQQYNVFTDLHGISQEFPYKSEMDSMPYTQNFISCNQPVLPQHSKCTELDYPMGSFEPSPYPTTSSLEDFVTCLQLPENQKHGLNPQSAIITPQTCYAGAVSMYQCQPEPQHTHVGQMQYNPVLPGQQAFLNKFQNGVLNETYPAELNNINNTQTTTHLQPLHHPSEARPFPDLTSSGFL
H9c2 protect: cardioprotection against H2O2-induced cell death, primary screen, uHTS, H9c2 cells, ATPLite luminescence. H9c2 cardiomyocytes, H2O2 injury protection, 2 h. hit rate 0.63% among 360,000. protection from H2O2 cell death, % at 20 µM. AID 588492, 2011;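 active = compounds giving at least 50% protection of heart cells from peroxide-induced death in the single-dose screen, raw or plate-pattern-corrected value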;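 also: 0% = DMSO wells with peroxide and 100% = DMSO wells without peroxide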
SUMO Mot1 rescue: yeast Mot1-301 growth rescue at high temperature, primary screen, SUMOylation pathway inhibitor project, S. cerevisiae, ATP luminescence, 38.5C; S. cerevisiae Mot1-301 growth rescue; percent above DMSO median, 100 means doubled; growth rescue, % at 18.8 µM; hit rate 1% among 320,000;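 active = every valid replicate shows activation above 250% relative to neutral control wells; inactive = the rest, any valid replicate at or below 250%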;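 also: OY570 slx delta 5 strain wells were the positive control but not used for scaling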
NTR1 ag: agonists of human NTR1, primary screen, imaging, U2OS cells, beta-arrestin-GFP, high content | Neurotensin receptor type 1 (Homo sapiens), P30989 | AID 493036, 2011 | hit rate 0.17% among 330,000 | NTR1-U2OS beta-arrestin-GFP spot imaging, agonist mode | activation, % at 20 µM;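 active = activation at or above 40% of the spot to cytoplasm intensity ratio, with at least 20 cells analyzed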;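 also: 0% = DMSO without peptide and 100% = 100 nM NTR1 peptide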
AI-2 QS mod: Vibrio harveyi AI-2 quorum sensing modulators, primary screen, JMH597 strain, luminescence/OD600 ratio; AID 2094, 2009; activity change, % at 7.5 µM; Vibrio harveyi JMH597 AI-2 luminescence/OD600 ratio, 9 h; active compounds read low; strain lacks LuxN and CqsS sensors; 0 = neutral-control median; hit rate 0.4% among 300,000; in the data active = activity change below about -75%, passing the limit was not always enough;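 also: luminescence divided by OD600 gain over 9 h not by final OD600 alone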
* hit, by the source's call; x = no result shown.

SMILES	GRIN3A LBD mod	AHR act	H9c2 protect	SUMO Mot1 rescue	NTR1 ag	AI-2 QS mod
CC(NC(=O)CC1Nc2ccccc2NC1=O)c1ccccc1 (stereo not drawn)	-1.2	15.9	1.7	8.3	-0.7	16.4
CC1(C(=O)NCc2ccco2)Cc2c(-c3cccc(C(N)=O)c3)ccnc2O1 (stereo not drawn)	x	x	12.5	x	x	x
COc1ccc(-c2cccc(NC(=O)c3cccs3)c2)nn1	-6.8	3.1	17.3	-12.8	0.4	9.9
Cc1ccc(NC(=O)COc2ccc(N(C)C(=O)C(C)(C)C)cc2)cc1S(=O)(=O)N1CCCCC1	-1.7	-5.4	-28.4	-9.6	-0.3	x
CCOC(=O)c1c2c3c(c(Cl)ccc3[nH]c1=O)C(=O)c1ccccc1-2	-4.0	x	60.2*	x	15.0	13.2
CC1(CCc2ccccc2)NC(=O)NC1=O (stereo not drawn)	-2.1	x	1.7	x	x	x
CCC1CCCCN1CCCNC(=O)Cn1ncn2nc(-c3ccc(OC)cc3)cc2c1=O (stereo not drawn)	-0.7	-3.6	-1.0	29.6	-1.3	60.0
CC(=O)N1CC(C)Sc2ccc(S(=O)(=O)NC3CCCCC3C)cc21 (stereo not drawn)	-1.6	-0.1	-10.2	-16.8	1.6	5.0
O=C(OCc1nc2ccsc2c(=O)[nH]1)c1cc(Br)c(Br)s1	22.2*	5.3	10.0	-5.0	0.5	-1.1
O=C(Cc1csc(-c2ccccc2)n1)Nc1ccc(C(F)(F)F)cc1	13.3*	54.9*	-8.8	43.3	11.8	20.6
C(=N\Nc1ccccn1)/c1c[nH]c2ccccc12	5.9	47.6*	-2.2	-7.4	4.5	13.9
CCC(CC)C(=O)Nc1ccc(Nc2ccccc2)cc1	1.9	-3.7	-4.9	22.5	3.1	-44.2
CC(C)(C)c1ccc(/C=C/C(=O)NC2=NCCS2)cc1	12.2*	12.6	-20.7	-5.6	3.1	14.8
Cc1ccccc1NC(=O)C(=O)NNC(=O)COc1ccc2ccccc2c1	-4.4	10.1	-4.0	-7.7	3.0	1.8
Cc1oc(-c2ccccc2)nc1C(=O)Nc1nccs1	2.3	74.0*	5.1	6.1	-0.7	7.4
Cc1nc2c(OCc3ccc(OC(F)F)cc3)cccn2c1N(C)C(=O)CCC1CCCC1	x	x	-17.5	x	x	x
O=C(C1CCCN(C2CC(=O)N(c3ccc(Cl)cc3)C2=O)C1)N1CCCC1 (stereo not drawn)	2.2	x	-1.0	266.5*	-0.9	72.0
Cc1ccc(NC(=O)c2nc[nH]c2C(=O)N[C@@H](C)c2ccccc2)cc1	-1.8	-1.1	-2.2	10.0	38.0	3.7
CC(=O)c1cc(C#N)c(SCc2ccccc2)nc1C	15.2*	-0.1	-13.2	15.9	10.5	13.4
O=C(Nc1ccc(NC(=O)c2cc3ccccc3o2)cc1)c1ccc2c(c1)OCCO2	21.4*	-11.4	-2.8	-5.5	-0.9	-2.2
O=CNc1cc(-c2ccc(C(=O)NC3CC3)cc2)cn2c(-c3ccc(F)c(Cl)c3)cnc12	x	x	59.9*	x	x	x
CN(C)/C=N/c1nc2nccc(-c3cccs3)n2n1	-3.5	74.9*	9.4	-0.6	0.4	44.1
Cc1ccc(-c2csc(NC(=O)CSc3nnc4c(n3)[nH]c3ccccc34)n2)cc1	21.4*	9.4	-7.2	0.8	x	x
O=C(Nc1ccc(S(=O)(=O)N2CCOCC2)cc1)c1ccc(Br)o1	26.3*	13.2	8.4	-2.0	-2.1	-3.1
CN(CC(=O)Nc1ccccc1Br)C(=O)Cn1[nH]c(=O)c2ccccc2c1=O	0.1	-0.6	82.6*	-1.4	0.2	x
O=C1C=C(c2ccc(F)nc2)C[C@@H](c2ccc3c(c2)OCO3)C1	-2.7	58.0*	-5.0	-1.5	2.8	x
COCCNC(=O)c1c(N)n(-c2ccccc2)c2nc3ccccc3nc12	2.2	16.3	13.9	-0.6	0.0	14.8
O=C(CN1C(=O)c2ccccc2S1(=O)=O)Nc1cccc(S(=O)(=O)N2CCCCC2)c1	-1.7	1.8	-2.0	15.8	-0.6	x
CCN(CC)C(=O)c1[nH]cnc1C(=O)Nc1ccc(OC)cc1	0.3	65.4*	-2.6	9.7	0.5	10.3

Screening results deposited in PubChem BioAssay by several laboratories.
